Measured values as given in PubChem BioAssay AID1159580 (chemical genetic matrix, 2015).
Values joined by “and” are separate entries in the source; they are usually repeats but may differ in a detail not shown here. Identical values can stand only once. Among all 5,500 compounds or so, about 2,000 (36%) were called active. Roughly 18% stayed inconclusive and do not appear here. Cut-off read from the data, not from the text of the source: active = normalized growth mostly below about 0.91 (no sharp cut-off); inconclusive = no clear call, values can overlap the other calls; inactive = mostly above about 0.92. Some of the results follow.

Experiment: chemical genetic growth profiling, strain panel (AID 1159580);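 note: tested at 20 µM; growth read once vehicle control cultures reached saturation at 30 °C; 1 = growth at the plate median or of vehicle wells; lower values mean less growth of the strain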
Conditions: S. cerevisiae deletion strains, growth OD

Measured: normalized growth

CC(C)[C@@H]1CC[C@@H](C)C[C@H]1O
inactive: locus YAL021C, strain ccr4, active compounds read low 0.968 | locus YAL026C, strain drs2, active compounds read low 0.987 | locus YAL030W, strain snc1, active compounds read low 0.984 | locus YBL061C, strain skt5, active compounds read low 1.01 | locus YBR009C, strain hhf1, active compounds read low 0.998 | locus YBR021W, strain FUR4, active compounds read low 1.03 | locus YBR023C, strain chs3, active compounds read low 1.01 | locus YBR171W, strain sec66, active compounds read low 0.973 | locus YBR229C, strain ROT2, active compounds read low 1.01 | locus YBR231C, strain swc5, active compounds read low 0.988 | locus YBR279W, strain paf1, active compounds read low 0.998 | locus YCL011C, strain gbp2, active compounds read low 0.982 | locus YCL016C, strain dcc1, active compounds read low 0.995 | locus YCL029C, strain bik1, active compounds read low 1.01 | locus YCL061C, strain MRC1, active compounds read low 0.986 | locus YCL069W, strain vba3, active compounds read low 0.973 | locus YCR088W, strain abp1, active compounds read low 0.979 | locus YDL005C, strain med2, active compounds read low 0.98 | locus YDL035C, strain GPR1, active compounds read low 1.02 | locus YDL040C, strain nat1, active compounds read low 0.979 | locus YDL074C, strain BRE1, active compounds read low 0.997 | locus YDL101C, strain DUN1, active compounds read low 1.01 | locus YDL134C, strain PPH21, active compounds read low 1.01 | locus YDL185W, strain tfp1, active compounds read low 1.02 | locus YDL192W, strain arf1, active compounds read low 1.02 | locus YDR001C, strain nth1, active compounds read low 0.978 | locus YDR069C, strain doa4, active compounds read low 0.992 | locus YDR101C, strain arx1, active compounds read low 0.996 | locus YDR137W, strain rgp1, active compounds read low 0.898 | locus YDR150W, strain NUM1, active compounds read low 1.01 | locus YDR159W, strain sac3, active compounds read low 0.964 | locus YDR162C, strain NBP2, active compounds read low 1.02 | locus YDR195W, strain ref2 0.986 | locus YDR297W, strain sur2, active compounds read low 0.984 | locus YDR318W, strain mcm21, active compounds read low 1.02 | locus YDR334W, strain swr1, active compounds read low 0.951 | locus YDR335W, strain msn5, active compounds read low 0.984 | locus YDR388W, active compounds read low 1.01 | locus YDR392W, strain spt3, active compounds read low 0.958 | locus YDR502C, strain sam2, active compounds read low 1.01 | locus YEL003W, strain gim4, active compounds read low 0.989 | locus YEL037C, strain rad23, active compounds read low 0.968 | locus YEL061C, strain CIN8 (second series), active compounds read low 0.963 | locus YEL061C, strain CIN8, active compounds read low 1.01 | locus YER015W, strain faa2, active compounds read low 0.996 | locus YER016W, strain bim1, active compounds read low 0.992 | locus YER110C, active compounds read low 1.03 | locus YER111C, strain swi4, active compounds read low 0.961 | locus YER155C, strain BEM2 (second series), active compounds read low 0.94 | locus YER155C, strain BEM2, active compounds read low 1.01 | locus YER167W, strain BCK2, active compounds read low 1.02 | locus YFR010W, strain ubp6, active compounds read low 0.989 | locus YGL078C, strain dbp3, active compounds read low 1.02 | locus YGL086W, strain mad1, active compounds read low 1.01 | locus YGL167C, strain pmr1, active compounds read low 1 | locus YGL173C, strain kem1, active compounds read low 0.999 | locus YGL227W, strain vid30, active compounds read low 0.981 | locus YGL240W, strain doc1, active compounds read low 0.995 | locus YGL248W, strain PDE1, active compounds read low 0.992 | locus YGL253W, strain hxk2, active compounds read low 0.995 | locus YGR078C, strain PAC10, active compounds read low 0.975 | locus YGR135W, strain pre9, active compounds read low 1.04 | locus YGR229C, strain SMI1, active compounds read low 1.03 | locus YGR252W, strain gcn5, active compounds read low 1.03 | locus YHR013C, strain ard1, active compounds read low 1.03 | locus YHR027C, strain rpn1, active compounds read low 0.996 | locus YHR030C, strain SLT2, active compounds read low 1.01 and 0.979 | locus YHR079C, strain IRE1 (second series), active compounds read low 1.01 | locus YHR079C, strain IRE1, active compounds read low 0.991 | locus YHR094C, strain hxt1, active compounds read low 1.02 | locus YHR129C, strain ARP1, active compounds read low 1.01 | locus YHR142W, strain chs7, active compounds read low 0.988 | locus YHR200W, strain rpn10, active compounds read low 1.02 | locus YIL066C, strain RNR3, active compounds read low 0.994 | locus YIL073C, strain SPO22, active compounds read low 1.09 | locus YIL125W, strain kgd1, active compounds read low 1.01 | locus YIR030C, strain dcg1, active compounds read low 1.01 | locus YJL092W, strain hpr5, active compounds read low 0.977 | locus YJL095W, strain BCK1 (second series), active compounds read low 0.986 | locus YJL095W, strain BCK1, active compounds read low 0.972 and 0.985 | locus YJL115W, strain asf1, active compounds read low 0.981 | locus YJL129C, strain trk1, active compounds read low 0.937 | locus YJL134W, strain LCB3, active compounds read low 1.01 | locus YJL154C, strain vps35, active compounds read low 0.972 | locus YJL164C, strain tpk1, active compounds read low 0.998 | locus YJL166W, strain qcr8, active compounds read low 0.986 | locus YJL168C, strain set2, active compounds read low 1.01 | locus YJL187C, strain SWE1 (second series), active compounds read low 0.984 | locus YJL187C, strain SWE1, active compounds read low 0.99 | locus YJR043C, strain POL32, active compounds read low 1.02
